From PubChem BioAssay (NCATS)
Where “and” joins values, the source holds several entries; their conditions need not be identical. Equal values may be shown once. Inconclusive results are not listed. Calls of active or inactive are those of the source. Unless noted, calls follow the shape of the dose curve; as a rule, active = well fitted curve in the direction sought with a large enough effect; inconclusive = small, poorly fitted or top-dose-only effect, or another doubt; inactive = no such curve, though single readings can be large; an effect the other way counts as inactive or inconclusive.

Columns and labels:
[1] = Cellular Toxicity (caspase-3) HUV-EC-C (AID 656);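 also: 0% = DMSO basal and 100% = 100 µM tamoxifen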
How it was run: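 HUV-EC-C endothelial cells, 1000/well, were pre-incubated 5 hr at 37°C, then exposed to compounds for 16 hr at 37°C. Caspase-Glo 3/7 luminescence was read after 20 min at room temperature. AC50 came from Hill fits, normalized to DMSO and 100 uM tamoxifen.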

[2] = Cellular Toxicity (caspase-3) SHSY5Y (AID 657)
How it was run: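 SH-SY5Y human neuroblastoma cells (1500/well) were treated with compounds for 16 h at 37 °C, then Caspase-Glo 3/7 luminescence was read after 1 h at room temperature. Data normalized to DMSO and 10 uM staurosporine; AC50 from Hill fits.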

[3] = Cellular Toxicity (caspase-3) H-4-II-E (AID 663); details: Potency: caspase-3 activation;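 also: cells exposed to compound for 16 hr before readout; 0% = DMSO basal and 100% = 100 µM tamoxifen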
How it was run: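 Luminescence from caspase-cleaved aminoluciferin substrate, read 20 min after reagent addition, reports caspase 3/7 activation in rat H-4-II-E cells after 16 hr compound exposure. Normalized to DMSO (basal) and 100 uM tamoxifen (100%); AC50 from Hill fits.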

[4] = Cell Viability - LYMP1-002 - Assay at 16 hr (AID 948);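 also: 0% = DMSO alone and full effect = 92 µM tetraoctylammonium bromide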
How it was run: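 Human lymphoblastoid cells (LYMP1-002), 2500/well, were preincubated 5 hr at 37 C, then exposed to compounds for 16 hr at 37 C in complete medium. Cellular ATP was read by CellTiter-Glo luminescence after 30 min at room temperature; AC50 from Hill fits.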

[5] = MultiTox-Fluor Cytotoxicity Assay - LYMP1-002 - Dead Cells (AID 960); also: nearly all actives have a fitted effect of over 60% in size
How it was run: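 LYMP1-002 cells 2500/well; 5 hr 37 C pre-incubation; compound 16 hr 37 C; MultiTox-Fluor reagent 60 min RT; dead-cell fluor Ex/Em 485/520. Norm. to DMSO (0%) vs 15 uM tetraoctylammonium bromide (100%); Hill AC50.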

[6] = Cell Viability - LYMP1-003 - Assay at 24 hr (AID 963);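 also: plate controls were DMSO only for no effect and tetraoctylammonium bromide positive control for full effect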
How it was run: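 Cells seeded at 2500/well, 5 hr at 37 C; compounds added; 24 hr at 37 C; CellTiter-Glo added, 30 min room temperature; luminescence read. Decrease in ATP taken as cytotoxicity, AC50 from Hill modelling.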

[7] = Cell Viability - LYMP1-003 - Assay at 40 hr (AID 964); also: series mostly up to about 92 µM; % is scaled to controls: 0 for no effect and ±100 for the full control effect; nearly all actives have a fitted effect of over 60% in size
How it was run: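 Cells were seeded at 2500 per well and incubated 5 hr at 37 C. Compounds were added across a concentration series and left 40 hr at 37 C. CellTiter-Glo was added for 30 min at room temperature before luminescence reading.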

[8] = Cell Viability - LYMP2-003 (AID 965);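 also: cells exposed to compounds for 24 h before reading; 0% = DMSO only and full effect = 92 µM tetraoctylammonium bromide; nearly all actives have a fitted effect of over 50% in size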
How it was run: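 Human lymphoblastoid cells (2500/well) were pre-incubated 5 hr at 37 C, then exposed to compounds over a concentration range for 24 hr at 37 C. Intracellular ATP was read by CellTiter-Glo luminescence; AC50 came from Hill-equation fits.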

[9] = Cell Viability - LYMP2-009 (AID 968);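 also: series mostly up to about 92 µM; 0% = DMSO alone and the full-kill end = tetraoctylammonium bromide at 92 µM; nearly all actives have a fitted effect of over 55% in size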
[10] = Cell Viability - LYMP2-011 (AID 969);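 also: 0% = DMSO only and full inhibition = 92 µM tetraoctylammonium bromide; nearly all actives have a fitted effect of over 60% in size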
How it was run: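 2500 cells/well, 5 hr 37 C; compound added, 24 hr 37 C; CellTiter-Glo 30 min RT; luminescence. qHTS concentration-response, Hill-equation AC50. Tetraoctylammonium bromide positive control.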

[11] = Cell Viability - LYMP2-013 (AID 970);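 also: series mostly up to about 92 µM; 0% = DMSO only and full inhibition = tetraoctylammonium bromide control; nearly all actives have a fitted effect of over 55% in size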
How it was run: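 qHTS; 2500 lymphoblastoid cells/well; 5 hr 37 C settle; cpd 24 hr 37 C; CellTiter-Glo, 30 min RT; luminescence. AC50 = Hill fit.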

[12] = Cell Viability - LYMP2-017 (AID 972); also: series mostly up to about 92 µM; % is scaled to controls: 0 for no effect and ±100 for the full control effect; nearly all actives have a fitted effect of over 55% in size
How it was run: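 2500 cells/well, 5 h 37 C; cpd 24 h 37 C in complete medium; CellTiter-Glo, 30 min RT; luminescence (ATP). AC50 via Hill fit, qHTS.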

[13] = Cell Viability - LYMP2-002 (AID 977);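 also: series mostly up to about 92 µM; plate controls were DMSO only for no effect and 92 µM tetraoctylammonium bromide for full effect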
How it was run: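 Luminescent ATP readout (CellTiter-Glo, 30 min room temperature) after 24 h compound exposure at 37 C of a human lymphoblastoid line, 2500 cells/well. AC50 values derived by standard Hill fitting of qHTS concentration-response data.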

[14] = Cell Viability - LYMP2-012 (AID 982);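 also: cellular ATP by luciferase luminescence where a drop means cytotoxicity; cells exposed to compound for one day before reading; 0% = DMSO only and full loss = 92 µM tetraoctylammonium bromide; nearly all actives have a fitted effect of over 55% in size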
[15] = target: Retinoic acid receptor RXR-alpha (Homo sapiens) (UniProt P19793); test: qHTS assay for small molecule agonists of retinoid X receptor alpha signaling (AID 588544; calls by dose curve;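 also: 0% = DMSO basal wells and 100% = reference agonist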)
[16] = target: Retinoic acid receptor RXR-alpha (Homo sapiens) (UniProt P19793); test: qHTS assay for small molecule antagonists of retinoid X receptor alpha signaling (AID 588546; active = well fitted inhibition curve with a large enough effect in the signal ratio, with a control signal flat, not every such curve was filed as active; the % refers to the signal ratio;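 also: cells stimulated with 9-cis-retinoic acid as agonist; % is scaled to controls: 0 for no effect and ±100 for the full control effect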); details: HEK293T RXRa-UAS-bla, beta-lactamase ratio, antagonist mode
How it was run: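 Beta-lactamase reporter inhibition, read as CCF4 fluorescence ratio (ex 405, em 460/530 nm) after 2 h at RT. HEK293T UAS-bla cells, 2500/well, were stimulated with 9-cis-RA at 500 or 100 nM final alongside test compound for 18 h at 37 C.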

[17] = qHTS assay for small molecule activators of the p53 signaling pathway (AID 651743; active = well fitted activation curve with a large enough effect in the signal ratio, not every such curve was filed as active; the % refers to the signal ratio; also: series mostly up to about 92 µM; % of control where 0% means no effect); details: HCT-116 p53RE-bla, beta-lactamase FRET ratio, 16 h; activation: stronger effect = higher value
How it was run: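 Cell-based beta-lactamase reporter (p53 response elements, HCT-116 background). After a 5-hour preincubation, cells received compound for 16 hours at 37 C; substrate development ran 2 hours at room temperature.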

[18] = qHTS assay for small molecule agonists of the antioxidant response element (ARE) signaling pathway measured by Nrf2-dependant transcriptional activity - cell viability counter screen (AID 720653; active = well fitted curve in the direction sought with a large enough effect in the repeat runs; an effect the other way counts as inactive or inconclusive; also: % is scaled to controls: 0 for no effect and ±100 for the full control effect); details: ARE-bla HepG2 viability, CellTiter-Glo ATP luminescence, 16 h; stronger effect = lower value
How it was run: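 ARE-bla HepG2 cells (2,000/well) rested 5 hrs at 37C/5% CO2, then exposed to compounds in DMSO for 16 hrs. Viability was read in the same wells as intracellular ATP by luminescence, 30 min at room temperature after reagent addition.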

[19] = Cellular Toxicity (caspase-3) SK-N-SH (AID 661);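 also: 0% = DMSO basal and 100% = 10 µM staurosporine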
How it was run: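 Human neuroblastoma SK-N-SH, 1500 cells/well, 5 hr pre-incubation, then compound 16 hr, 37 °C. Caspase-Glo 3/7 reagent, 1 hr RT, luminescence. Norm. to DMSO/10 uM staurosporine; Hill-fit AC50.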

[20] = Cell Viability - LYMP2-023 (AID 975)
How it was run: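 2500 cells/well, 5 hr 37 C; cpd 24 hr 37 C; CellTiter-Glo, 30 min RT; luminescence. qHTS conc-response, Hill fit -> AC50. Pos ctrl tetraoctylammonium bromide.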

Sequence of Retinoic acid receptor RXR-alpha (Homo sapiens) (P19793 whole entry, looked up): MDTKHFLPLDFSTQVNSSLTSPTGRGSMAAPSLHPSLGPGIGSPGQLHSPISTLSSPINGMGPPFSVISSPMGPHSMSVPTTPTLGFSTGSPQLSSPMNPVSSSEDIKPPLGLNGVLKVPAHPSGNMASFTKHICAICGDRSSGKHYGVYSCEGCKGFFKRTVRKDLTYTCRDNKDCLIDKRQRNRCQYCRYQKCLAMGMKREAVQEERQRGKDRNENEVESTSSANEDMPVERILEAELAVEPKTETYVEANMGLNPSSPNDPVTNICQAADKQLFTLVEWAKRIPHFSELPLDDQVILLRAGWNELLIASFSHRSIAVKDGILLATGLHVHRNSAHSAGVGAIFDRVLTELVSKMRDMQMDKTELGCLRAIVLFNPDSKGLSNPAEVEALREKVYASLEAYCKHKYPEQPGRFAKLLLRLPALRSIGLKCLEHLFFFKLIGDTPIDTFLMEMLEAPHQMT

CCCCCC[N+](=O)[O-]
inactive: outcome [1] | outcome [2] | Potency [3] | outcome [4] | Potency [5] | outcome [6] | Potency [7] | Potency [8] | Potency [9] | Potency [10] | Potency [11] | Potency [12] | Potency [13] | Potency [14] | outcome [15] | max response [16] -13.3% | activation [17] -5.04% | max response [18] 8%

O=[N+]([O-])c1cccc2c([N+](=O)[O-])cccc12
inactive: outcome [1] | outcome [2] | Potency [19] | Potency [3] | outcome [4] | Potency [5] | outcome [6] | Potency [7] | Potency [8] | Potency [10] | Potency [12] | Potency [20] | Potency [13] | Potency [14] | max response [16] 7.28% | max response [18] 5.81%

S=c1[nH]c2ccccc2[nH]1
inactive: outcome [1] | outcome [2] | Potency [19] | Potency [3] | outcome [4] | Potency [5] | Potency [7] | Potency [8] | Potency [10] | Potency [11] | Potency [12] | Potency [20] | Potency [13] | outcome [15] | max response [16] 5.37% | activation [17] -4.45% | max response [18] 2.67%

O=C(Cl)OCc1ccccc1
inactive: outcome [1] | outcome [2] | Potency [19] | Potency [3] | outcome [4] | Potency [5] | Potency [7] | Potency [8] | Potency [10] | Potency [11] | Potency [12] | Potency [20] | Potency [13] | Potency [14] | outcome [15] | max response [16] -3.17% | activation [17] -2.98% | max response [18] 6.86%

Cc1ccc([N+](=O)[O-])cc1
inactive: outcome [2] | Potency [19] | Potency [3] | outcome [4] | Potency [5] | outcome [6] | Potency [7] | Potency [8] | Potency [9] | Potency [10] | Potency [20] | Potency [13] | outcome [15] | max response [16] 4.07% | activation [17] -4.73% | max response [18] -6.34%

CN=C=O
inactive: outcome [1] | outcome [2] | Potency [3] | outcome [4] | Potency [5] | outcome [6] | Potency [7] | Potency [8] | Potency [9] | Potency [10] | Potency [12] | Potency [20] | Potency [13] | Potency [14] | outcome [15] | max response [16] 0.777% | activation [17] -2.98%

Cc1cc(-c2ccc(N)c(C)c2)ccc1N
inactive: outcome [1] | outcome [2] | Potency [19] | Potency [3] | Potency [5] | outcome [6] | Potency [7] | Potency [8] | Potency [9] | Potency [10] | Potency [12] | Potency [20] | Potency [14] | max response [16] -5.08% and -3.85% and -31.9% | activation [17] -1.87% and -0.84% and 2.36% | max response [18] -1.36% and 7.56% and 13.5%

COC(=O)Nc1cccc(OC(=O)Nc2cccc(C)c2)c1
inactive: outcome [1] | outcome [2] | Potency [19] | outcome [4] | Potency [5] | outcome [6] | Potency [7] | Potency [11] | Potency [12] | outcome [15] | max response [16] 4.03% | activation [17] -2.65% | max response [18] -11.1%

CC(C)CC(C)N (configuration not stated)
inactive: outcome [1] | outcome [2] | Potency [19] | outcome [4] | Potency [5] | outcome [6] | Potency [7] | Potency [8] | Potency [9] | Potency [10] | Potency [11] | Potency [12] | Potency [13] | Potency [14] | activation [17] -1.88%

Cc1cnc[nH]1
inactive: Potency [19] | Potency [3] | outcome [4] | Potency [5] | outcome [6] | Potency [7] | Potency [9] | Potency [10] | Potency [11] | Potency [12] | Potency [20] | Potency [13] | Potency [14] | outcome [15] | max response [16] 4.17% | activation [17] -6.55%

CCOC(=O)C1OC1(C)c1ccccc1 (configuration not stated)
inactive: outcome [1] | outcome [2] | Potency [19] | Potency [3] | outcome [4] | Potency [5] | outcome [6] | Potency [7] | Potency [8] | Potency [9] | Potency [10] | Potency [11] | Potency [12] | Potency [20] | Potency [14] | outcome [15] | max response [16] -0.211% | activation [17] -3.07% | max response [18] -18.9%

NNC(N)=S
inactive: outcome [1] | outcome [2] | Potency [19] | Potency [3] | outcome [4] | Potency [5] | outcome [6] | Potency [7] | Potency [8] | Potency [9] | Potency [10] | Potency [11] | Potency [12] | Potency [20] | Potency [13] | Potency [14] | max response [16] 9.82% | activation [17] -3.14% | max response [18] 16.5%

Cc1cc(Cl)ccc1O
inactive: outcome [2] | Potency [19] | Potency [3] | outcome [4] | Potency [5] | outcome [6] | Potency [7] | Potency [8] | Potency [10] | Potency [11] | Potency [12] | Potency [20] | Potency [13] | Potency [14] | outcome [15] | max response [16] -5.53% | activation [17] -0.272% | max response [18] 10.4%

O=S(=O)(O)F
inactive: outcome [2] | Potency [19] | Potency [3] | Potency [5] | outcome [6] | Potency [7] | Potency [8] | Potency [10] | Potency [11] | Potency [12] | Potency [20] | Potency [13] | Potency [14] | outcome [15] | max response [16] 39.7% | max response [18] -6.55%

N#CCc1ccccc1
inactive: outcome [1] | outcome [2] | Potency [19] | Potency [3] | outcome [4] | outcome [6] | Potency [7] | Potency [11] | Potency [12] | Potency [20] | Potency [13] | Potency [14] | outcome [15] | max response [16] 20.3% | activation [17] -0.84%

COc1ccccc1N
inactive: outcome [1] | outcome [2] | Potency [19] | Potency [3] | outcome [6] | Potency [7] | Potency [8] | Potency [11] | Potency [12] | Potency [20] | Potency [13] | outcome [15] | max response [18] 6.75%
